Source: PubChem BioAssay AID710 (SRMLSC, 2007)
Hit rate of the full screen: of about 98,000 compounds, about 150 (0.15%) were called active. This is one part of a sample in which actives are shown more often than they occur. Values without a mark were called inactive.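 Rule for the calls: active = growth inhibition above about 50% at one test dose (limit read from the data); inactive = the rest.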

Assay: growth inhibitors of wild-type E. coli, primary screen, strain BW25113, expanded library, OD600 (AID 710);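 note: growth measured after 20 h incubation at 37 °C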
Conditions: OD600 absorbance, at 100 µM, active compounds read high

Row | Compound | growth inhibition
1 | Cc1ccc(S(=O)(=O)N(CC(=O)N/N=C/c2ccc(F)cc2)c2cccc3cccnc23)cc1 | -18%
2 | CCc1cc(C(c2ccccc2OC)N2CCOCC2)c(NC(=O)c2ccccc2)s1 (centres undefined) | -3%
3 | Cc1nnc(NC(=O)Nc2ccc(Cl)c(Cl)c2)s1 | -9%
4 | Cn1ncc(Br)c1C(=O)NCc1cccs1 | 5%
5 | CCOc1ccc(NC(=O)c2ccccc2NS(C)(=O)=O)cc1 | -4%
6 | c1ccc(COc2ccccc2CNCc2cccnc2)cc1 | 3%
7 | S=c1nccc(-c2cc(Cl)sc2Cl)[nH]1 | 3%
8 | Cc1cc([N+](=O)[O-])ccc1NCc1cccc([N+](=O)[O-])c1 | -11%
9 | COc1ccc(CN2CN(C(C)C)CSC2=S)cc1 | 38%
10 | CCCCCOC(=O)c1ccc(N2C(=O)C3C4C=CC(C4)C3C2=O)cc1 (centres undefined) | -5%
11 | COC(=O)c1ccccc1Oc1c(F)c(F)nc(N2CCOCC2)c1F | 7%
12 | CCc1nnc(NC(=O)CCC(=O)NCc2ccccc2OC)s1 | -2%
13 | C=CCn1c(SCC(=O)c2ccc(Br)cc2)nnc1C(C)NC(=O)Cc1ccc(OC)cc1 (centres undefined) | 4%
14 | O=C(CN1CCSCC1)N/N=C/c1ccc(F)cc1 | 2%
15 | CC(Sc1nnc(Cc2ccc([N+](=O)[O-])cc2)o1)C(N)=O (centres undefined) | 2%
16 | S=c1[nH]nc(-c2ccc(Cl)cc2)n1CC1CCCO1 (centres undefined) | 2%
17 | CCOC(=O)CSc1ncc(-c2cccc(Cl)c2)cn1 | 2%
18 | Cc1cccc(NC(=O)/C(=C\c2ccco2)NC(=O)c2ccccc2)c1 | -2%
19 | Cc1ccc(CNC(=O)COc2ccc(S(=O)(=O)NC(C)C)cc2)cc1 | 0%
20 | CCOCCOCCC(C(=O)O)P(=O)(c1ccccc1)c1ccccc1 (centres undefined) | 7%
21 | O=C(CC12CC3CC(CC(C3)C1)C2)Nc1ccc2c(c1)COC2=O | -1%
22 | CCC(=O)N(Cc1ccccc1)c1ccccn1 | -3%

Row | Compound | growth inhibition
23 | N#C/C(=C(/O)COc1cccc2ccccc12)c1nc2ccccc2[nH]1 | -8%
24 | Cc1cc(C)c(S(=O)(=O)N2C=CC(C(F)(F)F)=NCC2)c(C)c1 | 7%
25 | Cc1cc2c(cc1C)N(C(=O)CN1C(=O)c3ccccc3C1=O)C(C)(C)c1ssc(=S)c1-2 | -26%
26 | Cc1cc(NC(=O)CS(=O)(=O)c2cn(C)c3ccccc23)no1 | 0%
27 | Cc1ccc(Sc2cc(N3CCOCC3)nc(-c3ccccc3)n2)cc1 | -9%
28 | Cc1ccc(NC(=S)NC2CCCC2)cc1 | 10%
29 | Cc1nn(C)c(Oc2ccc(Cl)cc2)c1C=O | -1%
30 | N=c1c2c(-c3ccccc3)c(-c3ccccc3)n(Cc3ccccc3)c2ncn1CCCO | 13%
31 | CN(Cc1nc2ccccc2c(=O)[nH]1)Cc1cc(=O)oc2ccc3ccccc3c12 | -4%
32 | CC(C)c1ccc(C(=O)NCCCc2ccccc2)cc1 | 1%
33 | CCC1CCCCN1CCCNC(=O)C1CCC(Cn2c(=O)[nH]c3ccccc3c2=O)CC1 (centres undefined) | 4%
34 | FC(F)(F)c1ccc2nnc(-c3c(Cl)cccc3Cl)n2c1 | -2%
35 | CCCNC(=O)c1ccccc1NC(=O)CSCc1ccc(OC)cc1 | 0%
36 | COc1ccc(NC(=O)CSc2nc(N)c(-c3ccccc3)c(=O)[nH]2)cc1 | -12%
37 | O=C(Cc1ccccc1)N/N=C/c1ccc(Cl)cc1Cl | 1%
38 | CSCCC(C(=O)NC1=NCCS1)N1C(=O)c2ccccc2C1=O (centres undefined) | -1%
39 | CSc1ccc(C#N)cc1NC(=O)c1cccc(Cl)c1 | -8%
40 | COC(=O)c1ccc(CSc2nc3cc(Cl)ccc3o2)cc1 | -5%
41 | CCC(=O)Nc1ccc(S(=O)(=O)NCC2CCCO2)cc1 (centres undefined) | 3%
42 | CC12c3ccccc3C(c3ccccc31)C1C(=O)N(Cc3cccnc3)C(=O)C12 (centres undefined) | -1%
43 | O=C(c1ccccc1)C(Cn1cncn1)C(Sc1ccccc1)c1ccccc1 (centres undefined) | -9%
44 | Cc1ccn(C(CC(=O)c2ccc(Br)cc2)C(=O)O)n1 (centres undefined) | 8%

Row | Compound | growth inhibition
45 | COc1ccc(-c2c(C(C)=O)c(C)nc3sc4c(=O)n(-c5ccc(C)cc5)nnc4c23)cc1 | -14%
46 | Cc1ccc(OCC(=O)Nn2cnc3ccccc32)cc1 | 5%
47 | CCOc1ccc(OCC)c(-c2c(=O)n(OCc3ccc(Cl)cc3)c3ccccc3[n+]2[O-])c1 | -15%
48 | Cn1c(-c2sc3cc(C(F)(F)F)cnc3c2-c2ccccc2)n[nH]c1=S | -2%
49 | O=C(c1ccc2c(c1)OCO2)N1CCN(C(=O)c2ccco2)CC1 | 2%
50 | O=C1/C(=C/c2cccs2)CCc2ccccc21 | 7%
51 | COC(=O)CNS(=O)(=O)c1ccc(OC)cc1 | 1%
52 | CC(=O)c1c(C)n([O-])c2ccccc2[n+]1=O | 100% (active)
53 | CCOc1ccc(C(=O)NC(C(=O)NCc2ccccn2)C(C)C)cc1 (centres undefined) | -6%
54 | CCOC(=O)CN(Cc1ccc(OC)c(OC)c1)S(=O)(=O)c1ccc(OC)cc1 | 0%
55 | C=CCOC(=O)C1=C(C)NC(SCC(=O)OCC)=C(C#N)C1c1ccc(C)cc1 (centres undefined) | -10%
56 | CCCCNC(=O)OC(C)CNC(=O)OC (centres undefined) | 10%
57 | CC(=O)c1ccc2c(c1)c1ccccc1n2CC(C)C | -1%
58 | COC(=O)c1c(CCl)noc1C(=O)NC(C)C | 1%
59 | COc1ccccc1NC(=O)c1ccc2nc(N3C(=O)CCC3=O)sc2c1 | 0%
60 | CN(C(=O)CC(NC(=O)c1ccccc1)(c1ccccc1)c1ccccc1)c1ccccc1 | -17%
61 | O=C(NC1CCN(C(=S)NCc2ccco2)CC1)c1ccc(F)cc1 | -4%
62 | Cc1cc(C)c2cc(CN(Cc3nnnn3Cc3ccc(F)cc3)C3CCCC3)c(=O)[nH]c2c1 | -11%
63 | ON=C1/C(=N\O)CC2(C/C1=N/O)OCCO2 | 57% (active)
64 | Cc1cc(-c2ccccc2)nc(N2CCC(C(=O)NC34CC5CC(CC(C5)C3)C4)CC2)n1 | -9%
65 | O=C(CCN1c2ccccc2Sc2ccccc21)Nc1ccccc1 | -21%
66 | S=c1[nH]nc2c3c4c(sc3ncn12)CCCC4 | 1%

Row | Compound | growth inhibition
67 | COc1ccc(C(=O)Nc2ccc(F)cc2F)cc1 | 10%
68 | O=C(CNC(=O)c1ccccc1)NCC(=O)OCc1ccc(Cl)cc1 | 1%
69 | CCCC(=O)Nc1nc2ccc(NC(=O)c3cccnc3)cc2s1 | 8%
70 | CCCOc1ccc(C2NC(=O)NC(c3ccccc3)=C2C(C)=O)cc1OCC (centres undefined) | -2%
71 | CCCNC(=O)c1c(N)n(-c2ccc(S(N)(=O)=O)cc2)c2nc3ccccc3nc12 | -1%
72 | CCOc1ccc(S(=O)(=O)Nc2nc3cc(OC)ccc3s2)cc1 | -6%
73 | COC(=O)c1ccc(NC(=O)c2ccccc2NS(=O)(=O)c2ccccc2)cc1 | 4%
74 | CCOc1ccccc1NC(=O)C12CC3CC(C1)CC(c1ccc(C)cc1)(C3)C2 | -16%
75 | O=C(O)CSCC(=O)Nc1cccc(C(F)(F)F)c1 | 3%
76 | Cc1ccc2nc(SCc3nnc(-c4ccccc4[N+](=O)[O-])o3)c(C#N)cc2c1 | -15%
77 | CCOc1ccc(S(=O)(=O)Nc2ccc(S(=O)(=O)Nc3cc(OC)ccc3OC)cc2)cc1 | -6%
78 | CC1CC(C)CN(C/C=C/c2ccccc2[N+](=O)[O-])C1 (centres undefined) | -1%
79 | Cc1ccc(Cc2c(C)nc3nc(SCC(=O)NCCN4CCOCC4)nn3c2C)cc1 | -9%
80 | CCSc1nc(-c2ccc(OC)cc2)cc(-c2ccc(OC)cc2)c1C#N | -14%
81 | O/N=C1\CC2(Cc3nonc31)OCCO2 | -4%
82 | CCOc1ccc(C(O)Cn2c(=N)n(CCN3CCCCC3)c3ccccc32)cc1 (centres undefined) | -1%
83 | Clc1ccc(-c2nnc(-c3ccccc3)nc2N2CCSCC2)cc1 | -24%
84 | CN(C)C(=O)c1cc(Br)ccc1Cl | 2%
85 | COc1ccc(NC(=O)CSc2nc(NS(=O)(=O)c3ccc(C)cc3)cc(=O)[nH]2)cc1 | -5%
86 | Nc1c(-c2ccc(F)cc2)cnn1C1CCS(=O)(=O)C1 (centres undefined) | 15%
87 | COc1ccc(S(=O)(=O)Nc2ccc(F)cc2)c(C)c1C | 11%
88 | CCn1c(/C=C/c2ccc([N+](=O)[O-])o2)nc2ccccc2c1=O | 6%

Row | Compound | growth inhibition
89 | Cc1ccccc1OC/C(O)=C(\C#N)c1nc2ccccc2[nH]1 | -10%
90 | COc1ccc(N2CCN(C(=O)CCc3nc(-c4ccc(C)cc4)no3)CC2)cc1 | -5%
91 | CCOC(=O)C1=C(CN2CCc3ccccc32)NC(=O)NC1c1ccc(Cl)cc1 (centres undefined) | -2%
92 | CCn1c(Cc2cccs2)nnc1SCC(=O)c1ccc(C)cc1 | -2%
93 | COc1ccc(NC(=O)CC2COc3ccccc3O2)c(OC)c1 (centres undefined) | 7%
94 | CCCCNc1ccc(C(=O)Nc2cccc(C)n2)cc1[N+](=O)[O-] | 4%
95 | Cc1ccc(N(CC(=O)Nc2cccc(N(C)S(C)(=O)=O)c2)S(C)(=O)=O)cc1 | -5%
96 | O=C(N/N=C/C=C/c1ccccc1)C1CC1(c1ccccc1)c1ccccc1 (centres undefined) | -15%
97 | COc1ccc(Nc2nc(-c3ccccc3)cs2)cc1 | -6%
98 | COC(=O)c1sc2ncccc2c1OCc1ccc(Cl)cc1Cl | -14%
99 | O=C(NCC1CCCO1)/C(=C\c1ccco1)NC(=O)c1ccccc1 (centres undefined) | -5%
100 | CCCCn1c(=S)[nH]c2cc(S(=O)(=O)N3CCCCC3)ccc21 | 2%
101 | Cc1ccc(C2CC2C(=O)NN)cc1 (centres undefined) | -12%
102 | CCOC(=O)C(=CNc1cccc(C)n1)C(=O)OCC | -6%
103 | CC(C)NC(=O)C(=O)N/N=C/c1ccco1 | 0%
104 | CSc1ccccc1C(=O)Nc1cccc(C(C)=O)c1 | -4%
105 | O=C(NCc1cccnc1)c1cccnc1Sc1ccc(Cl)cc1 | 10%
106 | O=C(CC(O)(C(F)(F)F)C(F)(F)F)Nc1ccc(Cl)c(Cl)c1 | 88% (active)
107 | CCNc1nc(N)nc(-c2cc(Cl)ccc2OC)n1 | 4%
108 | N/C(=N\OC(=O)Nc1ccc(Cl)c(Cl)c1)c1ncc(C(F)(F)F)cc1Cl | 8%
109 | CSc1ccccc1NC(=O)c1cc(C2CC2)on1 | 6%
